This passage reports inhibition results from PubChem BioAssay AID651602 (The Scripps Research Institute Molecular Screening Center, 2012).

Hit rate of the full screen: of about 360,000 compounds, about 950 (0.26%) were called active. For the sample, actives were picked, then their nearest neighbours and some compounds at random. Unmarked numbers belong to inactive results. Rule as the data show it: active = inhibition above about 11%; inactive = the rest.

This experiment in a line: reduced absorbance of E. coli cultures with phage – HTS, RecBCD inhibitor project, primary screen (AID 651602). Particulars: growth absorbance, at 11.9 µM, stronger effect = higher value.
For orientation: inhibition means the change of the read-out against control, counted positive when it falls. With `COC(=O)N/N=C/c1c[n+]([O-])c2ccccc2[n+]1[O-]`, the inhibition was 37.5% (active).
In the case of `COc1c(N2CCN(C(=S)Nc3ccccc3F)C(C)C2)c(F)cc2c(=O)c(C(=O)O)cn(C3CC3)c12` (configuration not stated), the inhibition was 99.2% (active).
With `Nc1nc2c(ncn2[C@@H]2O[C@H](C(=O)N[C@@H](Cc3ccccc3)C(=O)NCc3ccccc3)[C@@H](O)[C@H]2O)c(=O)[nH]1`, the inhibition is 3.17%.
As for `COc1ccc(OC)c(Cc2cnc3nc(N)nc(N)c3c2C)c1`, the figure is 82.4% (active); as for `COCc1cc(N2CCN(C(=O)OC(C)(C)C)C[C@@H]2C)ccc1N1CCN(Cc2ccccc2)[C@H](C)C1`, -2.53%; as for `Cc1ccc(/C=N/NC(=O)C(NC(=O)c2ccccc2)c2n[nH]c(=O)c3ccccc23)cc1` (configuration not stated), 1.99%.
Turning to `O=C(NCc1ccccc1)[C@H]1CCCN1C(=O)[C@H]1CCCN1C(=O)c1cc(F)cc(F)c1`, the inhibition was 2.09%.
For `O=C(Nc1ccc(C2CC2(Cl)Cl)cc1)c1cccc([N+](=O)[O-])c1` (configuration not stated), the inhibition is 1.49%.
For the molecule `O=[N+]([O-])c1cc([N+](=O)[O-])c2cccnc2c1O`, the inhibition was -2.95%.
`COc1ccccc1Cc1c(-c2ccc(F)cc2)nc2ccc(C)cn12`: the inhibition was 2.63%.
As for `Nc1[nH]c(C(=O)c2ccccc2)c(-c2ccc(Cl)cc2Cl)c1C(=O)c1ccccc1`, the inhibition was 3.17%.
For the molecule `COc1cccc(CNC(=O)[C@H]2CCCN2C(=O)[C@H]2CCCN2C(=O)C2CCCCC2)c1`, the inhibition was 2.87%.
As for `O=C(Cn1cc(C(=O)c2cccs2)c2ccccc21)NCc1cccs1`, the figure is 3.17%.
On to `O=C(NS(=O)(=O)c1cccs1)[C@H]1O[C@@H](n2ccc(=O)[nH]c2=O)[C@H](O)[C@@H]1O`, for which the inhibition was 3.33%.
`COC(=O)[C@]12C[C@H](CC(=O)NCc3ccc(OC)c(OC)c3)C(=O)N(Cc3ccccc3)C1=C[C@H](C(C)C)O[C@@H]2C1CC1`: the inhibition was 0.85%.
With `O=C(Nc1cc(-c2ccccc2)nn1-c1ccccc1F)c1ccc([N+](=O)[O-])cc1` the figure was 3.65%; with `O=C1[C@@H](c2ccccc2)[C@@H](c2ccccc2)N1c1ccccc1`, 1.64%.
Consider `COc1ccc2[nH]c(C)c(CCN(Cc3cccs3)C(=S)Nc3ccccc3OC)c2c1`, for which the inhibition was 1.75%.
In the case of `Cc1cccc(-c2cnc(C(O)c3ccc4ccccc4c3)[nH]2)c1` (configuration not stated), the inhibition was 2.34%.
Take `CCCCOCC1CN(CCCC)S(=O)(=O)c2c(Oc3ccc(F)cc3)cccc2O1` (configuration not stated): the inhibition was 5.95%.
Turning to `COC(=O)C1=C(C)NC(=S)NC1c1ccc(OC)cc1` (configuration not stated), the inhibition is 3.49%.
In the case of `O=C1c2ccccc2C2=Nc3ccccc3SC(c3ccccc3F)C12` (configuration not stated), the inhibition is 19.6% (active).
Regarding `O=C(NNS(=O)(=O)Cc1ccccc1)c1ccc([N+](=O)[O-])cc1`, the inhibition was 4.99%.
On to `CC1(C(=O)NS(=O)(=O)c2ccccc2)CCN1C(=O)C/C=C/c1ccccc1` (configuration not stated), for which the inhibition was 13.4% (active).
For the molecule `COC(=O)C(C(=O)OC)c1ccccc1NS(=O)(=O)c1cccc2ccccc12`, the inhibition was 3.8%.
For `O=C(COC(=O)COc1cc(Cl)c(Cl)cc1Cl)NC1CC1`, the inhibition is 3.17%.
As for `CC1(C(=O)NS(=O)(=O)c2ccccc2)CCN1C(=O)c1ccccc1` (configuration not stated), the inhibition was 2.52%.
With `O=C(COc1cc(Cl)c(Cl)cc1Cl)NCCc1ccccn1`, the inhibition was -0.15%.
With `C=CC[C@]12C[C@@]3(O[C@H](c4ccc(C(F)(F)F)cc4)N=C3C[C@H](c3ccc(OC)cc3)[C@H]1C)N(C1CCN(Cc3ccccc3)CC1)C2=O` the figure was 6.28%; with `CC(C)(C)C(=O)Nc1c(Br)c(C2CC2)nn1-c1ccccc1`, 97.8% (active); with `COCCCNC(=O)C[C@H]1C[C@@]2(C(=O)OC)C(=C[C@H](C(C)(C)C)O[C@@H]2C)N(Cc2ccc3c(c2)OCO3)C1=O`, 0.08%.
As for `COc1ccccc1NC(=S)N1CCN(c2ccc(F)cc2)CC1`, the inhibition was 2.7%.
As for `O=C(NN=Cc1ccco1)C(=O)Nc1ccc(Cl)c([N+](=O)[O-])c1`, the inhibition is 1.23%.
Turning to `COc1ccc(S(=O)(=O)Nc2ccc3c(c2)C(=O)N([C@H](C)CO)C[C@H](C)[C@@H](CN(C)C)OCCCC[C@H](C)O3)cc1`, the inhibition is 2.32%.
Turning to `Nc1ncnc2c1ncn2[C@@H]1O[C@H](C(=O)N[C@@H](CCc2ccccc2)C(=O)N2CCCN(Cc3cccs3)CC2)[C@@H](O)[C@H]1O`, the inhibition is 2.53%.
With `O=C(CN1CCN(c2ccc(Cl)cc2)CC1)c1ccccc1` the figure was 4.29%.
As for `O=C(/C=C/c1ccc(Cl)cc1)Nc1ccc(Br)cn1`, the figure is -0.92%; as for `Cc1nc(NC(=O)C(C)(C)C)sc1[N+](=O)[O-]`, 0.38%; as for `CCOc1ccc(N(CC(=O)NC2CCCCCC2)S(=O)(=O)c2c(C)[nH]c(=O)[nH]c2=O)cc1`, 80.4% (active).
Regarding `CC[C@H]1OC(=O)[C@H](C)[C@@H](O[C@H]2C[C@@](C)(OC)[C@@H](O)[C@H](C)O2)[C@H](C)[C@@H](O[C@@H]2O[C@H](C)C[C@H](N(C)C)[C@H]2O)[C@](C)(O)C[C@@H](C)[C@@H]2N[C@@H](COCCOC)O[C@H]([C@H]2C)[C@]1(C)O`, the inhibition was 39.4% (active).
For the molecule `CN1CCN(c2cc3c(cc2F)c(=O)c(C(=O)O)cn3CCF)CC1`, the inhibition was 99.2% (active).
Regarding `CC(=O)c1ccc(S(=O)(=O)NCC2CCN(C(=O)C(=O)c3cccs3)CC2)cc1`, the inhibition was 2.71%.
On to `CCn1c(=O)cc(SCC(=O)NCc2ccc3c(c2)OCO3)c2ccccc21`, for which the inhibition is 1.95%.
Turning to `COC(=O)[C@]12C[C@H](CC(=O)NCCC(C)C)C(=O)N(CCc3ccc(OC)c(OC)c3)C1=C[C@H](C(C)(C)C)O[C@@H]2C`, the inhibition is 4.73%.
On to `O=C(/C=C/c1ccc([N+](=O)[O-])o1)NNC(=O)c1ccc(F)cc1`, for which the inhibition was 29.6% (active).
With `CC(=O)c1c(C)n([O-])c2ccccc2[n+]1=O`, the inhibition is 25.5% (active).
On to `Nc1[nH]c(C(=O)c2ccc(Br)cc2)c(-c2ccc3c(c2)OCO3)c1C(=O)NCCc1c[nH]c2ccccc12`, for which the inhibition was -1.27%.
Take `COC(=O)C1=C(C)N(Cc2ccccc2C(F)(F)F)C(=NCc2ccc(OC)cc2)NC1c1cccc(C(F)(F)F)c1` (configuration not stated): the inhibition was 5.38%.
As to `Nc1c(C(=O)Nc2ccc3c(c2)OCCO3)nnn1Cc1ccccc1`, the inhibition is 5.25%.
With `Clc1cccc2c1C1CC2CCN1Cc1ccccc1` (configuration not stated) the figure was 2.92%.
For the molecule `C[C@@H]1CN([C@H](C)CO)C(=O)CCCn2cc(nn2)CO[C@H]1CN(C)C(=O)Nc1ccc(N2CCCCC2)cc1`, the inhibition was 1.36%.
Take `O=C(NCc1ccccc1)[C@H]1CCCN1C(=O)[C@@H]1CCCN1C(=O)c1ccc(Cl)cc1Cl`: the inhibition is 1.72%.
